# The list is not random: actives were taken first. Their share in the collection is about 1.1%.
# HTR5A inv ag: HTR5A inverse agonists in luminescence cell assay, primary screen, counter-screen for OPRM1-OPRD1 heterodimer inverse agonist project, full-deck HTS; hit rate 0.083% among 340,000; inhibition, % at 9.3 µM; HTR5A cell line, inverse agonism; AID 504634, 2011; in the data active = inhibition mostly above about 23%, no sharp cut-off; inactive = mostly below about 18%;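 note: 0% = cells with DMSO and 100% = no-cell wells with DMSO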
# Target sequence (P47898 whole entry, looked up): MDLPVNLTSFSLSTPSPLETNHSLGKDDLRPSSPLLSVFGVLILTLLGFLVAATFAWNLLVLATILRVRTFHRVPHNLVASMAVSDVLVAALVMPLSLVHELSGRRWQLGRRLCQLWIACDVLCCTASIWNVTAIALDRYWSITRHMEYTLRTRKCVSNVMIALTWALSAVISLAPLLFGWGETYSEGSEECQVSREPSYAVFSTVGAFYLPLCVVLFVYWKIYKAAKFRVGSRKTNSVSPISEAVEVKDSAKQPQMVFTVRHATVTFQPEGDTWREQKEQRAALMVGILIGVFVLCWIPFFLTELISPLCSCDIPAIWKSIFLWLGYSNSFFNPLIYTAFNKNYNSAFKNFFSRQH
# OPRM1-OPRD1 inv: inverse agonists of MOR-DOR heterodimerization, primary screen, cell-based, luminescence; Mu-type opioid receptor (Homo sapiens) + Delta-type opioid receptor (Homo sapiens), …; cell-based MOR-DOR heterodimer luminescence, inverse agonism; inhibition, % at 9.3 µM; hit rate 0.21% among 340,000; in the data active = inhibition above about 22%, passing the limit was not always enough;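 note: 0% = cells with DMSO and 100% = wells without cells with DMSO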
# HTR5A ag: HTR5A agonists in luminescence cell assay, primary screen, counter-screen for OPRM1-OPRD1 heterodimer agonist project, full-deck HTS; 5-hydroxytryptamine receptor 5A (Homo sapiens), P47898; cell-based; activation, % at 9.3 µM; hit rate 0.61% among 340,000; in the data active = activation mostly above about 9.5%, no sharp cut-off; inactive = mostly below about 7.6%;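 note: 0% = cells with vehicle only and 100% = reference agonist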
# OPRM1-OPRD1 ag: agonists of OPRM1-OPRD1 heterodimerization, primary screen, cell-based, luminescence; activation, % at 9.3 µM; Mu-type opioid receptor (Homo sapiens) + Delta-type opioid receptor (Homo sapiens), …; hit rate 0.3% among 340,000; cells;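 note: 0% = vehicle-treated cells and 100% = reference agonist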
# OPRM1-D1 ag cf: agonists of MOR-DOR heterodimerization, confirmation, cell-based, luminescence | cells, luminescence complementation | hit rate 45% among 830 | activation, % at 9.3 µM | shares compounds with OPRM1-OPRD1 ag;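 note: 0% = vehicle-treated cells and 100% = reference agonist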
# HTR5A ag counter: HTR5A agonists in cells, counter-screen for OPRM1-OPRD1 heterodimer agonist project, cell-based, luminescence; shares compounds with OPRM1-OPRD1 ag; HTR5A agonist counterscreen; activation, % at 9.3 µM; hit rate 8% among 830; in the data active = activation above about 17%;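 note: 0% = vehicle-treated cells and 100% = reference agonist response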
# * hit, by the source's call; i = inactive; . = not tested or not shown. Cut-off read from the data, not from the text of the source, unless noted: active = activation above about 18%; inactive = the rest.
SMILES,HTR5A inv ag,OPRM1-OPRD1 inv,HTR5A ag,OPRM1-OPRD1 ag,OPRM1-D1 ag cf,HTR5A ag counter
COc1ccc2[nH]c3c(c2c1)CCN1C(=O)C(CC(=O)NCc2ccco2)C[C@H](C(=O)N2CCOCC2)[C@@]31C (stereo not given in full),-10,11,3,-2,.,.
CCN(CC)CCNCc1cc(Cl)c(OCC(=O)Nc2ccccc2)c(OC)c1,4,1,0,0,.,.
c1ccc(CNc2c3ccccc3nc3ccccc23)cc1,5,-122,-1,22*,1,-2
Cc1ccc(S(=O)(=O)N2C[C@@H]3[C@H]4CC[C@H](C4)[C@@H]3[C@@H](C)[C@@H]2C2CCCCC2=O)cc1 (stereo not given in full),9,2,-3,0,.,.
CS(=O)(=O)N(CC(=O)N1CCCC1)c1ccccc1F,-8,8,2,-2,.,.
Cc1ccc2c(c1)/C(=C/c1ccccc1C)C(=O)N2,-6,-30,2,6,.,.
CCC(=O)c1ccc(N2CCN(S(=O)(=O)c3ccccc3)CC2)c(F)c1,4,-104,-1,21*,3,8
O=C(Cc1ccc(NC(=O)C2CCN(C(=O)c3ccccc3)CC2)cc1)Nc1cccc(C(=O)N2CCCC2)c1,2,13,0,-3,.,.
CC(C)CNS(=O)(=O)c1cc(C(=O)OCC(=O)c2ccc3c(c2)OCCO3)c(Cl)cc1Cl,-7,2,2,0,.,.
CC1CCN(C(=O)COC(=O)c2ccc(N3CCCC3=O)cc2)CC1,-1,12,0,-3,.,.
CCOC(=O)C1(CC2CCCCO2)CCN(Cc2ccc(OC)cc2F)CC1 (stereo not given),8,-278,-3,48*,59*,3
CN(C)C(CNC(=O)Cc1cccc(C(F)(F)F)c1)c1ccco1 (stereo not given),0,-299,0,63*,22*,-3
CCOC(=O)C1(CCOC)CCN(Cc2ccccc2-c2ccco2)CC1,-7,i,3,130*,33*,7
CN(C)CCN(Cc1ccco1)S(=O)(=O)c1ccc(-c2ccc(=O)[nH]n2)s1,-4,15,0,-3,.,.
O=C(N/N=C/c1c(O)ccc2ccccc12)c1ccc(Br)o1,-16,-139,4,24*,-3,-6
COc1ccc(OC)c(/C=C/c2nc3ccccc3[nH]c2=O)c1,-17,-115,7,21*,7,8
COc1cc2c(cc1OC)CN(C(=O)Nc1ccccc1)CC2,-25,-302,5,60*,2,2
Cc1ccc(Cn2ccc(=O)c(OCc3c(Cl)cccc3Cl)c2C)cc1,-15,-169,2,28*,0,24*
C/C(=N\NC(=O)c1cccc(S(=O)(=O)Nc2cccc(Cl)c2)c1)c1cccs1,-15,-103,6,20*,3,0
Cc1ccccc1NC(=O)C(=O)c1cn(C)c2ccccc12,-8,-116,3,24*,1,-1
COc1cc(C(=O)NC(=S)Nc2ccccc2[N+](=O)[O-])cc(OC)c1OC,2,9,-1,-1,.,.
C[C@@H]1CN([C@H](C)CO)C(=O)c2cc(NC(=O)Nc3ccc4c(c3)OCO4)ccc2O[C@H]1CN(C)Cc1ccncc1,4,0,-1,0,.,.
CN1CCC(N(C)C(=O)c2sc3cc(F)ccc3c2Cl)CC1,-1,0,0,0,.,.
C=CCOc1ccc(/C=C/C(=O)OCC(=O)N(C)CC(=O)Nc2ccc(F)cc2)cc1,3,-14,-1,2,.,.
Nc1ccc2c(c1Cl)C(=O)c1ccc(N)c(Cl)c1C2=O,14,16,-4,-3,.,.
SMILES,HTR5A inv ag,OPRM1-OPRD1 inv,HTR5A ag,OPRM1-OPRD1 ag,OPRM1-D1 ag cf,HTR5A ag counter
COc1cccc(-c2nn(-c3ccccc3)cc2CN(C)C(C)c2ccncn2)c1 (stereo not given),-17,-161,7,25*,-2,-2
Cc1ccccc1C(=O)c1c[nH]c(C(=O)NCc2ccco2)c1,5,5,-2,-1,.,.
O=C(C1=C(c2ccccc2)C(=O)c2ccccc2C1=O)c1ccccc1,-9,-132,3,20*,6,0
CN1C(=O)CSc2ccc(NC(=O)N3CCN(c4ccccn4)CC3)cc21,-2,-218,1,36*,26*,8
C[C@H](NC(=O)c1[nH]cnc1C(=O)N[C@H](C)c1ccccc1)c1ccccc1,10,-27,12,5,.,.
COc1ccc(C(CNC(=O)C(C)c2ccc3cc(OC)ccc3c2)N(C)C)cc1 (stereo not given),-15,-188,5,23*,56*,-4
O=C(Nc1ccncc1)c1cc(-c2cccc(Br)c2)nc2ccccc12,-56,-336,26*,52*,11,6
NC(=O)c1c(NC(=O)CSc2nnc(Cc3ccccc3)n2Cc2ccco2)sc2c1CCC2,-11,-1,3,0,.,.
CC(C)(C)OC(=O)CN1c2cccc3cccc(c23)S1(=O)=O,11,10,-3,-2,.,.
CC1CCCC(C)N1C(=O)COC(=O)C12CC3CC(CC(Cl)(C3)C1)C2 (stereo not given),13,-17,-3,3,.,.
COc1ccc(NS(=O)(=O)c2cccc(C(=O)NC3CCN(Cc4ccccc4)CC3)c2)cc1,-7,-4,1,1,.,.
CCOC(=O)C1=C(CN2CC(C)CC(C)C2)NC(=O)NC1c1ccc2c(c1)OCO2 (stereo not given),26,-137,-3,26*,24*,5
CCC1Nc2ncnc(N3CCCCC3)c2N(Cc2ccc(Cl)cc2)C1=O (stereo not given),4,17,-2,-3,.,.
CC/C(=N\NC(=O)c1ccc(CN(C)S(=O)(=O)c2ccc(C)cc2)cc1)c1ccc(OC(F)F)cc1,-6,-165,0,31*,1,1
CCOC(=O)C1(CCOc2ccccc2)CCN(Cc2cc(OC)ccc2OC)CC1,-10,-260,3,53*,1,17*
CC(=O)N1CCN(c2nnc(-c3ccccc3)c3ccccc23)CC1,-5,5,1,-1,.,.
N#C/C(=C(/O)COC(=O)COc1cccc(Br)c1)c1nc2ccccc2[nH]1,-19,-143,7,26*,14,0
CCN(CC)S(=O)(=O)c1cccc(C(=O)N/N=C(\C)c2cccs2)c1,-2,6,1,-1,.,.
CC(C)(C)C(=O)N1CCC[C@H]1C(O)(c1ccccc1)c1ccccc1,-4,13,-2,-2,.,.
COc1ccc(C2Nc3ccccc3C(=O)N2Cc2ccco2)cc1COc1ccc(NC(C)=O)cc1 (stereo not given),-10,i,7,117*,68*,-3

# High-throughput results (PubChem BioAssay)
